From PubChem
Shown is part of a subset that was picked to be rich in hits.
KDM5B inh: KDM5B demethylase inhibition | Q9UGL1 | KDM5B demethylase, FDH-coupled NADH fluorescence (FDH is formaldehyde dehydrogenase) | Potency, µM (doses to about 57.7 µM), usual class: inhibitors | 2.6% of 220,000 active; active means well fitted inhibition curve with a large enough effect; further: nearly all actives have a fitted effect of over 70% in size
Target sequence (Q9UGL1 whole entry, looked up): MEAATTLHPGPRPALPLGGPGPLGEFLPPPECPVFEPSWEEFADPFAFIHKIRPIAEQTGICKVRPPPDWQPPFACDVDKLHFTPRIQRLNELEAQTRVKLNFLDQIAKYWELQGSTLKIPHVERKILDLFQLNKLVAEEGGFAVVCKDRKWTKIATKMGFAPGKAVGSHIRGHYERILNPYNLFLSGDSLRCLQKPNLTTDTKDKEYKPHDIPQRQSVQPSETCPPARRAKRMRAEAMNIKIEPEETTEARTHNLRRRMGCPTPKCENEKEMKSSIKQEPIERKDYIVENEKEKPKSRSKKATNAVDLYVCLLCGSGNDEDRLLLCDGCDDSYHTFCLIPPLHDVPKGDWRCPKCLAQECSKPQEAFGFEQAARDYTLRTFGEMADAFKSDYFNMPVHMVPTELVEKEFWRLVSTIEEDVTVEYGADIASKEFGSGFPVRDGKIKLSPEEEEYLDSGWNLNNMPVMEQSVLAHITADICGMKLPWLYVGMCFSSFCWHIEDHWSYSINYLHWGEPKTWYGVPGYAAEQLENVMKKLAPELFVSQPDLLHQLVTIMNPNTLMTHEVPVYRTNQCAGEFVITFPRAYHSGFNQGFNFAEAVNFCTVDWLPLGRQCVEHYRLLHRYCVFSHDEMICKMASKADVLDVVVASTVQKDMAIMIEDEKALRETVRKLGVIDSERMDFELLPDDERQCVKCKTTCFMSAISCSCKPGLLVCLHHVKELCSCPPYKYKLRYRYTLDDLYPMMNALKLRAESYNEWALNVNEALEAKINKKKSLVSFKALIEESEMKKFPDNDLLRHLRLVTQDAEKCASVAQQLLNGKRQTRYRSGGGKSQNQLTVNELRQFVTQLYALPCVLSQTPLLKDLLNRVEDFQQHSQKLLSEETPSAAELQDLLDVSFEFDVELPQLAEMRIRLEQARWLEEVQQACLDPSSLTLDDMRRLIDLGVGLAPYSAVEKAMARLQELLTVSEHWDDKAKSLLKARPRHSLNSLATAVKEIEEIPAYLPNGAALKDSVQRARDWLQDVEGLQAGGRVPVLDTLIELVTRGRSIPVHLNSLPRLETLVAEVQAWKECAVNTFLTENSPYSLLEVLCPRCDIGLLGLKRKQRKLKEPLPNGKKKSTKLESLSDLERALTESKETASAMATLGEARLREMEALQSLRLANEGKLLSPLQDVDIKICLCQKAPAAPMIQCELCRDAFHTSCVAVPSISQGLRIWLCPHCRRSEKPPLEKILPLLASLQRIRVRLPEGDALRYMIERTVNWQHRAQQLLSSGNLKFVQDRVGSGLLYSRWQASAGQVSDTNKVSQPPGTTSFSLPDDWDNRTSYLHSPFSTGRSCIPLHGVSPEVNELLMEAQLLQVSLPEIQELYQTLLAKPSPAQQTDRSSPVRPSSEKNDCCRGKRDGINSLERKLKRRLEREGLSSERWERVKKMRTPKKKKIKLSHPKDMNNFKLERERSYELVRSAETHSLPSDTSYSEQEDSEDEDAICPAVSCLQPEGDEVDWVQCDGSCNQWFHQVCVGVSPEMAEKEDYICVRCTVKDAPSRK
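Coupled FDH/NAD⁺ fluorescence readout. KDM5BΔAP 200 nM final; compound titration, 10 min RT preincubation; substrate mix 12.5 µM H3K4me3, 25 µM 2-OG, 50 µM Fe(II), 100 µM ascorbate, 0.25 mM NAD⁺, 0.25 U/mL FDH; ΔRFU over 30 min.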
A number is an active result; 0 = inactive.

SMILES | KDM5B inh
COc1ccc2cc(C(=O)NCc3ccc(C(=O)N4CCN(C)CC4)cc3)[nH]c2c1 | 0
N#CC1CCN(C(=O)c2cc(Br)cn3ccnc23)CC1 | 39.8µM
COc1cccc(C(=O)N2CCC(N3C[C@H](O)C[C@H]3C(=O)NCc3ccc(F)cc3)CC2)c1 | 0
CN(Cc1ccccc1)C(=O)Cn1c(=O)n(C)c2ccccc21 | 0
Cc1c(C)n(Cc2cccnc2)c2ncnc(NCc3ccco3)c12 | 0
Cc1ccc(NC(=O)C2CCN(c3cnc4ccccc4n3)CC2)c(C)c1 | 0
CC1CCN(C(=O)CN2C(=O)NC3(CCC(C(C)(C)C)CC3)C2=O)CC1 (centres undefined) | 0
COc1ccc(OCCCC(=O)Oc2ccc3oc4ccccc4c3c2)cc1 | 0
COc1ccc(C(=O)N2CCC(N3CCCCCC3=O)CC2)cc1 | 0
CCc1noc(-c2ccn3c(CNC(=O)c4ccc(OC)cc4)nnc3c2)n1 | 14.1µM
O=C(N[C@H](C1CCNCC1)C1CC(O)C1)c1cccc(=O)[nH]1 (some centres undefined) | 22µM
Cc1noc(C)c1-c1cc2c(cc(C)n2C)c(Nc2ccncn2)n1 | 0
CCc1ccc(C(=O)NCc2ccnc(N3CCN(C)CC3)c2)o1 | 0
CNC(=O)c1cc(-c2ccc([S+](C)(=O)[O-])cc2)cc2c1OCCN2Cc1cccnc1 | 35µM
O=C(NCCc1ccc(OC(F)F)cc1)c1nn(Cc2ccccc2)c(=O)c2ccccc12 | 0
CN(c1ccccc1)c1ccc2c(n1)CN(CCOc1ccccc1)C(=O)CO2 | 31.6µM
COc1cccc(-c2ccn[nH]2)c1 | 0
Cc1nnc2n1CCC(NC(=O)c1cccn1C)CC2 (centres undefined) | 20µM
CC(C)NC(=O)C(C)Sc1ncnc2ccccc12 (centres undefined) | 0
Clc1ccc(Nc2ncncc2-c2nc(-c3ccccc3)no2)cc1 | 0
C=CCNC(=O)c1ccc(Cn2ccn3nc4c(c3c2=O)CCCC4)cc1 | 0
CN(Cc1cccc2ccccc12)C1CCOc2ccccc21 (centres undefined) | 0
O=C(NC1CCCC1)c1ccc2c(c1)N(Cc1ccccc1)C(=O)c1ccccc1S2 | 0
O=C(NCc1ccc(CN2CCOCC2)cc1)c1cnn(-c2ccccc2)c1 | 0
Fc1ccc(N/N=C/c2ccc(Cl)c(Cl)c2)c(F)c1 | 0
SMILES | KDM5B inh
O=C(Nc1ccc2c(N3CCCCC3)ncnc2c1)c1ccc(F)cc1F | 0
CN1CCCN(S(=O)(=O)c2ccc(Cl)s2)c2ccccc21 | 0
Cc1nn(C(C)C)c(C)c1NC(=O)c1cc2occc2n1Cc1ccc(Cl)cc1 | 0
COc1ccccc1CC(=O)N1CCCc2ncc(C(=O)NCc3ccc(OC)c(OC)c3)cc21 | 0
CN1CCN(c2ncnc3c2c(-c2ccccc2)cn3-c2cccc(Cl)c2)CC1 | 0
CN(Cc1ccccc1)C(=O)C[C@@H]1CCNC[C@@H]1Cc1cc(CN2CCCCC2)on1 | 0
Cc1nnc(-c2cc(-c3cccc(F)c3)ccn2)n1CCc1ccccc1 | 0
Cc1cc(Nc2cccc(C)c2C)c2ccc(C)c(C)c2n1 | 0
CC(=O)Nc1cc(C(=O)NCc2ccccc2C)c2ccc(C)nc2c1 | 25.1µM
Cc1c(C(=O)NCCc2ccc(Cl)cc2)cccc1-n1cnc2cccnc21 | 0
CC(C)NC(=O)N1Cc2ccccc2OC2(CCN(Cc3ccncc3)CC2)C1 | 0
O=C(NC1CC1)[C@@H]1C[C@H](Oc2cccnc2)CN1C(=O)CCc1c[nH]c2ccccc12 | 0
O=C1COc2ccc(Oc3ccccc3)nc2CN1CCOc1ccccc1 | 0
CC(C)(C)c1ccc(C(=O)Oc2ccc(/C=N/O)cc2)cc1 | 0
CCc1noc(CN(CC)C(=O)c2cc(-c3ccccc3)nn2C)n1 | 0
Cc1cc(C)cc(OCc2cc(=O)n3cc(C)sc3n2)c1 | 0
Cc1nn(-c2ccc3nncn3n2)c2c1C(c1ccccc1)CC(=O)N2 (centres undefined) | 0
COc1ncccc1-c1nccc2c(=O)cc(N(C)C)oc12 | 35.5µM
CCCCOc1ccc(C(=O)N2CCC[C@H]2c2nc(-c3ccc(F)cc3)no2)cc1 | 0
CCn1cc(S(=O)(=O)N2CCC(c3ncc(C)n3CCOC)C2)cn1 (centres undefined) | 0
COc1ccc(NC(=O)COc2cccc3c2CCN(Cc2cccnc2)C3=O)c(OC)c1 | 0
CCC1CCCCN1C(=O)Cn1c(=O)n(Cc2ccc3c(c2)OCO3)c(=O)c2sccc21 (centres undefined) | 0
COc1ccc2cc(C(=O)N3CCC(Cc4ccc(C(=O)NC5CC5)cc4)CC3)[nH]c2c1 | 35µM
O=C(Nc1cccc2cccnc12)NC1CCCCCC1 | 0
COc1ccc2cc(C(=O)N3CCN(C)CC3)[nH]c2c1 | 0
CSc1ccc(CCNC(=O)CCc2nnc3ccc(NCc4ccc(Cl)cc4)nn23)cc1 | 0
COc1ccc(CN2CCc3nc(N4CCN(C)CC4)[nH]c(=O)c3CC2)cc1 | 0
Cc1ccc(S(=O)(=O)NCc2nnnn2-c2ccc(C)c(C)c2)cc1 | 0
